The nature of experiment [1]: qHTS assay for small molecule agonists of the p53 signaling pathway (AID 651631; calls by dose curve; note: nearly all actives have a fitted effect of over 15% in size). In outline:
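HCT-116 p53RE-bla reporter line, 16 h compound treatment at 37 °C, then fluorescence after 2 h with B/G FRET substrate.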

Experiment [2] can be described thus: qHTS assay for small molecules that induce genotoxicity in human embryonic kidney cells expressing luciferase-tagged ATAD5 (AID 651632). Note: nearly all actives have a fitted effect of over 15% in size. The gist of the method:
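ATAD5-luc HEK293T, 2,000 cells/well; cpd or DMSO pin-transferred; 16 hr, 37C/5% CO2; Amplite 30 min RT; luminescence.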
A general note: qHTS replaces the single test concentration by a dilution series.

Experiment [3] can be described thus: qHTS assay for small molecule agonists of the p53 signaling pathway - cell viability (AID 651633; calls by dose curve;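 note: p53RE-bla HCT reporter cells with a stable beta-lactamase p53 reporter; series mostly up to about 83 µM; nearly all actives have a fitted effect of over 30% in size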). The gist of the method:
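p53RE-bla cells, seeded at 4,000 per well and rested 5 h at 37 C/5% CO2, received compounds in DMSO for 16 h at 37 C. CellTiter-Glo was then added, and luminescence was read after 30 min at room temperature to gauge cytotoxicity.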

The nature of experiment [4]: qHTS assay for small molecules that induce genotoxicity in human embryonic kidney cells expressing luciferase-tagged ATAD5 - cell viability (AID 651634; calls by dose curve; note: nearly all actives have a fitted effect of over 25% in size). The gist of the method:
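Fluorescence from CellTiter-Fluor, reporting protease activity within live cells, served as the viability read-out. HEK293T cells carrying luciferase-tagged ATAD5 had been treated with compound for 15.5 hr at 37C.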

Experiment [5] is described as follows: qHTS assay for small molecule disruptors of the mitochondrial membrane potential - cell viability (AID 720634; calls by dose curve; note: nearly all actives have a fitted effect of over 20% in size; note: potency is the fitted concentration of half-maximal effect). In outline:
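Cells: HepG2, 2,000/well, attached overnight. Compound 1 hr, 37 C/5% CO2. +m-MPI dye, +CellTiter-Glo 30 min RT. Readout: luminescence (ATP).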

The nature of experiment [6]: qHTS assay for small molecule disruptors of the mitochondrial membrane potential (AID 720635). Note: potency is the fitted concentration of half-maximal effect. The gist of the method: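 HepG2 cells (2,000/well) attached overnight at 37C, then took compound for 1 hr at 37C, 5% CO2. Mito-MPS dye was added for 30 min; fluorescence was read at 490/535 nm (monomers) and 540/590 nm (aggregates).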
A short description of experiment [7]: qHTS assay to test for compound auto fluorescence at 590 nm (red) in HepG2 cells (AID 720674). In outline:
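Compound auto-fluorescence is scored relative to Rose Bengal sodium, measured at 540/590 nm in live HepG2 cultures after 1 hr compound contact (37 C, 5% CO2).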

The nature of experiment [8]: qHTS assay to test for compound auto fluorescence at 535 nm (green) in HepG2 cells (AID 720675).
A short description of experiment [9]: qHTS assay to test for compound auto fluorescence at 460 nm (blue) in HEK293 cells (AID 720678). The gist of the method:
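Blue read-out at excitation 405 nm and emission 460 nm follows overnight compound exposure of HEK293 cells at 37C in 5% CO2. Activity is given as auto fluorescence equivalency to triamterene.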

Experiment [10] is described as follows: qHTS assay to test for compound auto fluorescence at 590 nm (red) in HEK293 cells (AID 720679). In outline: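 Red channel, Ex/Em 540/590nm; signal expressed as equivalency to Rose Bengal sodium. HEK293, 2,000 cells/well, 10% dialyzed FBS; 23 nL compound pinned after 4-5 hr attachment; overnight 37C/5% CO2 before reading.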
Experiment [11] can be described thus: qHTS assay to test for compound auto fluorescence at 535 nm (green) in HEK293 cells (AID 720680).
The nature of experiment [12]: qHTS assay to test for compound auto fluorescence at 460 nm (blue) in HEK293 cell free culture (AID 720681). In outline: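 Test compounds were pinned into cell-free culture medium (DMEM with 10% FBS) and fluorescence was read directly at Ex/Em 405/460 nm. Signals were expressed as fluorescence equivalents of triamterene, with DMSO vehicle as control.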
The nature of experiment [13]: qHTS assay to test for compound auto fluorescence at 535 nm (green) in HEK293 cell free culture (AID 720682). The gist of the method: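 Steps: dispense DMEM/10% FBS into empty wells; pin in compound or DMSO; measure fluorescence at 485/535 nm. Values are fluorescein equivalents.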
Experiment [14] can be described thus: qHTS assay to test for compound auto fluorescence at 590 nm (red) in HEK293 cell free culture (AID 720683). The gist of the method:
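Tox21 10K library compounds were pinned into cell-free DMEM with 10% FBS and fluorescence was read at excitation 540 nm. Activity is expressed as Rose Bengal sodium equivalency.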

Experiment [15] is described as follows: qHTS assay to test for compound auto fluorescence at 590 nm (red) in HepG2 cell free culture (AID 720684). The gist of the method: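 Measured in medium alone (MEM containing 10% FBS) following pintool addition of compound; emission at 590 nm with 540 nm excitation, referenced to Rose Bengal sodium.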
The nature of experiment [16]: qHTS assay to test for compound auto fluorescence at 460 nm (blue) in HepG2 cell free culture (AID 720685). The gist of the method:
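Compound (23 nL) or DMSO pinned into cell-free MEM with 10% FBS; blue fluorescence read at 405/460 nm excitation/emission, expressed as auto-fluorescence equivalency to triamterene.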

Experiment [17] in a line: qHTS assay to test for compound auto fluorescence at 535 nm (green) in HepG2 cell free culture (AID 720686).
Experiment [18] can be described thus: qHTS assay to test for compound auto fluorescence at 460 nm (blue) in HepG2 cells (AID 720687). In outline: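 Cells (2,000/well in MEM with 10% FBS) attached overnight at 37 C, then were exposed to compound or DMSO for 1 hr at 37 C, 5% CO2. Fluorescence read at Ex/Em 405/460 nm, expressed as triamterene-equivalent signal.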
Experiment [19] deals with Glucocorticoid receptor (Homo sapiens) (UniProt P04150). Briefly: qHTS assay to identify small molecule agonists of the glucocorticoid receptor (GR) signaling pathway (AID 720691; active = well fitted activation curve with a large enough effect in the signal ratio in the repeat runs, not every such curve was filed as active; the % refers to the signal ratio). In outline: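 Fluorescence intensity from LiveBLAzer B/G FRET substrate (2 h, room temperature) reports beta-lactamase expression driven by the glucocorticoid response element in GR-bla HeLa cells after 18 h compound exposure at 37 C.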
Sequence of Glucocorticoid receptor (Homo sapiens) (P04150 whole entry, looked up): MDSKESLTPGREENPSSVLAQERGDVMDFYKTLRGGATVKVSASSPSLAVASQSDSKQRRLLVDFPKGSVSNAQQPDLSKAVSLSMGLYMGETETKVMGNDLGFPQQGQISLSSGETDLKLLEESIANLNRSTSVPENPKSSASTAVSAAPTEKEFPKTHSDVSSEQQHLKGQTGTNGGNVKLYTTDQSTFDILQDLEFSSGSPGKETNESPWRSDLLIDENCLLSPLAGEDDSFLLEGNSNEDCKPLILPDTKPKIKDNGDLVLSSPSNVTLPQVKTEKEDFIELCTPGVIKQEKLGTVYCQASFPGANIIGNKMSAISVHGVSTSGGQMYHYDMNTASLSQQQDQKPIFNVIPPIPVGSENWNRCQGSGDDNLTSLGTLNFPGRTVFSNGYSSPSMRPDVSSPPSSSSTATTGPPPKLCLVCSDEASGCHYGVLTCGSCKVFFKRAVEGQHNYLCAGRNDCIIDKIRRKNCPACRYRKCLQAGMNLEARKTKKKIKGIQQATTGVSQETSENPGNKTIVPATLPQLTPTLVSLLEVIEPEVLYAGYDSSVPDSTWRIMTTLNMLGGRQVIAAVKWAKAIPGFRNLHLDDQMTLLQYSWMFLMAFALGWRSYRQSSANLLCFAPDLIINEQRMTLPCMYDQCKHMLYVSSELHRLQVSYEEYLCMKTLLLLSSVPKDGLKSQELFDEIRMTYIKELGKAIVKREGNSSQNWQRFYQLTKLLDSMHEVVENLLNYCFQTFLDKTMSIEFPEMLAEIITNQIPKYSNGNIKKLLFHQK

Experiment [20] shares this target. The experiment can be described thus: qHTS assay to identify small molecule antagonists of the glucocorticoid receptor (GR) signaling pathway (AID 720692; active = well fitted inhibition curve with a large enough effect in the signal ratio in the repeat runs, not every such curve was filed as active; the % refers to the signal ratio). The gist of the method:
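HeLa GR-bla cells; cmpd + dex 5 nM final, 18 h 37 C; LiveBLAzer B/G FRET substrate 2 h RT; fluorescence intensity read. Antagonist mode, qHTS.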

These results are taken from PubChem BioAssay (Tox21).

Structures are written as SMILES. Results filed as inconclusive are left out. Calls of active or inactive are those of the source. Unless noted, calls come from the whole dose curve; as a rule, active = well fitted curve in the direction sought with a large enough effect in the repeat runs; inconclusive = weak or mixed curves; inactive = no such curve, though single readings can be large; an effect the other way counts as inactive or inconclusive.

As for `CCCCOC(=O)COC(=O)c1ccccc1C(=O)OCCCC`, the Potency result in [1], in [2], in [3], in experiment [4], in experiment [5] and in experiment [6] was “inactive” each time. Moreover, the Potency entry in experiment [9], in experiment [12], in experiment [16], in [18] and in experiment [20] was “inactive” each time. The result in experiment [7], in experiment [8], in [10], in experiment [11], in [13] and in [14] was inactive. Besides, the compound was called inactive in [15], in experiment [17] and in [19].
In the case of `c1ccc(C2CO2)cc1` (stereo not drawn), the Potency result in experiment [1], in [2], in experiment [3], in [4], in [5] and in [6] was “inactive” each time. Moreover, the Potency result in experiment [9], in experiment [12], in experiment [16], in [18] and in [20] was “inactive” each time. The outcome in experiment [7], in [8], in experiment [10], in [11], in experiment [13] and in experiment [14] was inactive. In addition, the compound was classed as inactive in experiment [15], in experiment [17] and in [19].
As to `CC(C)CON=O`, the Potency result in experiment [1], in experiment [2], in [3], in experiment [4], in experiment [5] and in experiment [6] was “inactive” each time. The Potency entry in [9], in [12], in [16], in [18] and in experiment [20] was “inactive” in each case. In addition, the outcome in experiment [7], in experiment [8], in experiment [10], in [11], in experiment [13] and in [14] was inactive. Moreover, the compound was called inactive in experiment [15], in experiment [17] and in experiment [19].
`Brc1ccc(Br)cc1`: the Potency entry in [1], in experiment [2], in [3], in experiment [4], in experiment [5] and in experiment [6] was “inactive” each time. The Potency result in [9], in experiment [12], in [16], in [18] and in experiment [20] was “inactive” each time. For the same compound, the compound was called inactive in experiment [7], in experiment [8], in experiment [10], in experiment [11], in experiment [13] and in [14]. Moreover, the outcome in experiment [15], in experiment [17] and in experiment [19] was inactive.
`CC1(C)C(C(=O)OC(C#N)c2cccc(Oc3ccccc3)c2)C1(C)C` (stereo not drawn): the Potency entry in experiment [1], in experiment [2], in [3], in [4], in experiment [9] and in experiment [12] was “inactive” in each case. Also, the Potency result in experiment [16] and in experiment [18] was “inactive” throughout. Besides, the figures for the Potency in experiment [5] and in [6] were 54.4 µM (active) and 30.9 µM (active), respectively. The result in [7], in experiment [8], in experiment [10], in [11], in experiment [13] and in [14] was inactive. Moreover, the outcome in experiment [15] and in [17] was inactive.
As for `ClC(Cl)(Cl)c1ccccc1`, the Potency entry in experiment [1], in experiment [2], in experiment [3], in [4], in experiment [5] and in experiment [6] was “inactive” each time. The Potency result in experiment [9], in experiment [12], in [16], in [18] and in experiment [20] was “inactive” in each case. For the same compound, the outcome in experiment [7], in [8], in experiment [10], in experiment [11], in experiment [13] and in [14] was inactive. For the same compound, the outcome in experiment [15], in experiment [17] and in experiment [19] was inactive.
